Data as given in PubChem BioAssay.
The source made the active and inactive calls.

Tests used:
[1] = optical density shifts of acrAB sulA E. coli – strain DRC41, OD650, 48 h, E. coli filamentation inducer project, primary screen (AID 1152); conditions: higher = more signal, called active from +8 up or from −8 down;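 further: E. coli MC1000 strain DRC41 lacking acrAB efflux pump and sulA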
[2] = probe aLefty1 binding on compound microarray – biochemical, small-molecule microarray, 635/667 nm fluorescence, primary screen (AID 1153); conditions: higher = more signal;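 further: score merges spot fluorescence with signal-to-noise ratio from the scanned slide images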
[3] = plasmodial surface anion channel blockers, osmotic lysis – cell-based, P. falciparum Indochina, OD700, 1 h, primary screen (AID 1154); conditions: P. falciparum Indochina infected RBC osmotic lysis, higher = more signal, called active from +8 up or from −8 down
[4] = plasmodial surface anion channel blockers, osmotic lysis – cell-based, P. falciparum Indochina, OD700, 2 h, primary screen (AID 1155);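 further: lysis reports solute entry through the parasite surface anion channel PSAC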; conditions: P. falciparum Indochina infected erythrocytes, higher = more signal, called active from +8 up or from −8 down
[5] = changes in parasitized red cell lysis, either direction – P. falciparum Indochina, OD700, 3 h, PSAC antagonist project, primary screen (AID 1156); conditions: P. falciparum-infected erythrocytes, osmotic lysis, higher = more signal, called active from +8 up or from −8 down
[6] = plasmodial surface anion channel blockers, osmotic lysis – cell-based, P. falciparum Indochina, OD700, 18 h, primary screen (AID 1157); conditions: P. falciparum Indochina infected erythrocytes, osmotic lysis OD700, 18 h; higher = more signal, called active from +8 up or from −8 down
[7] = S6 kinase pathway phospho-S6 level changes – cell-based, A549, cytoblot, luminescence, serum-stimulated, primary screen (AID 1158); conditions: 5 h, higher = more signal;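 further: serum-stimulated A549 lung adenocarcinoma cells; signal is phosphorylated S6 detected by cytoblot immunostaining with HRP secondary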
[8] = target: NADPH oxidase 2 (Homo sapiens) (UniProt P04839); test: compounds shifting NOX2 Amplex Red fluorescence – cell-based, HEK293-NOX2, PMA-stimulated, NOX inhibitor project, primary screen (AID 1159); conditions: 45 min, higher = more signal, called active from +8 up or from −8 down; further: test concentration not given here
NADPH oxidase 2 (Homo sapiens), sequence (P04839 whole entry, looked up): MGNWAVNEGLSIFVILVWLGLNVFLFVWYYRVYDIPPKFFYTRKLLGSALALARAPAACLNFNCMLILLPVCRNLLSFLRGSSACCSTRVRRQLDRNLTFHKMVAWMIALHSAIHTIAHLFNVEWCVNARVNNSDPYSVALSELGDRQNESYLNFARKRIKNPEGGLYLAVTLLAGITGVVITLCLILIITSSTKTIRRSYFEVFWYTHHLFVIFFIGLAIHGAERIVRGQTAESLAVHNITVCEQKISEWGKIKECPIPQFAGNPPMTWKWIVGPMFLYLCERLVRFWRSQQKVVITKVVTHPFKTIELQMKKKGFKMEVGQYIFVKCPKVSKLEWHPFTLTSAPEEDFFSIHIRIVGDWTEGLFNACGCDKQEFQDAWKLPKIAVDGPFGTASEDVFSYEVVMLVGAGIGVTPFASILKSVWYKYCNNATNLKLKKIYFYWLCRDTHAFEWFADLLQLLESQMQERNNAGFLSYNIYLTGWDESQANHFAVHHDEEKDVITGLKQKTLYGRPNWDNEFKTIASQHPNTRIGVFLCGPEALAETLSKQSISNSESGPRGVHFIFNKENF

[9] = target: NADPH oxidase 4 (Homo sapiens) (UniProt Q9NPH5); test: compounds shifting NOX4 Amplex Red fluorescence – cell-based, HEK293-NOX4, tetracycline-induced, NOX inhibitor project, primary screen (AID 1160); conditions: HEK293-NOX4, Amplex Red H2O2 fluorescence, 45 min; higher = more signal, called active from +8 up or from −8 down
NADPH oxidase 4 (Homo sapiens), sequence (Q9NPH5 whole entry, looked up): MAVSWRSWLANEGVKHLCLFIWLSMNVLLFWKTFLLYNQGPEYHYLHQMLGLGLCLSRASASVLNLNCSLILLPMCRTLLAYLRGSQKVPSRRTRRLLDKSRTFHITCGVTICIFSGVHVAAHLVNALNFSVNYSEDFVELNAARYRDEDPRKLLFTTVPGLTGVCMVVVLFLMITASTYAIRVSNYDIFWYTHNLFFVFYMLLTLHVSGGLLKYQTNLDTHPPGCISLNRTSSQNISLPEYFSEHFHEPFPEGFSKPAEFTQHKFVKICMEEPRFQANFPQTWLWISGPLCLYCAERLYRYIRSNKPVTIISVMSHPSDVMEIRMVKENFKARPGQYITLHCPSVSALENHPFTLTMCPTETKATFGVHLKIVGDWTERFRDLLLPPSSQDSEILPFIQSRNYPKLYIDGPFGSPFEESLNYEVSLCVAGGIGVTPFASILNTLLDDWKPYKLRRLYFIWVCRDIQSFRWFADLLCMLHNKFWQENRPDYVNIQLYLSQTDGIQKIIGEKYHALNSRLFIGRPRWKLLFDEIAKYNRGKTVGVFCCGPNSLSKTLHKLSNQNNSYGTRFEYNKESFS

[10] = target: NADPH oxidase 5 (Homo sapiens) (UniProt Q96PH1); test: compounds shifting NOX5 Amplex Red fluorescence – cell-based, HEK293-NOX5, NOX inhibitor project, primary screen (AID 1161); conditions: HEK293-NOX5, ionomycin, 45 min, higher = more signal
NADPH oxidase 5 (Homo sapiens), sequence (Q96PH1 whole entry, looked up): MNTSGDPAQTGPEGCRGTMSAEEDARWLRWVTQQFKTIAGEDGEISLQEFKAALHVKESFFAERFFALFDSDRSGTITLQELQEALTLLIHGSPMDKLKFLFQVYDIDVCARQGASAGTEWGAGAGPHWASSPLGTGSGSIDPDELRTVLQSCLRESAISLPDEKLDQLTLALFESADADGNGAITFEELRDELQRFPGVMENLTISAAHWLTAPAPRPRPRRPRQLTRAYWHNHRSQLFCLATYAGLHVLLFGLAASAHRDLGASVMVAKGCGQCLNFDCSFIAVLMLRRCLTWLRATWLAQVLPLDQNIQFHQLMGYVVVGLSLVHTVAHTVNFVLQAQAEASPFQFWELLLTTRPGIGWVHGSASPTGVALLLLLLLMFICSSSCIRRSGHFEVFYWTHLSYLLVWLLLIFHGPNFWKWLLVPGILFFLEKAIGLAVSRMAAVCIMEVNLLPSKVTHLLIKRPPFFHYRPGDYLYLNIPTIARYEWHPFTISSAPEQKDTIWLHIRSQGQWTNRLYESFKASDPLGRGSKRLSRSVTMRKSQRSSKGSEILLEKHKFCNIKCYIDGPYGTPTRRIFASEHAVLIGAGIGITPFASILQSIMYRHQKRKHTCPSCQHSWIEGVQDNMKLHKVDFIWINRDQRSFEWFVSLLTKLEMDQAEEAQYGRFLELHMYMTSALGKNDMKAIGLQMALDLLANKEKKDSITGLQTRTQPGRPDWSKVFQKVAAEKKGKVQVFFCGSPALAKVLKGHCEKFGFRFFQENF

SMILES | z-score [1] | composite z-score [2] | z-score [3] | z-score [4] | z-score [5] | z-score [6] | z-score [7] | z-score [8] | z-score [9] | z-score [10]
CCC1=NOC(CCC2CC(OC(=O)NCc3cccc4c3OCO4)CC3(CCCC(COC(=O)NCCc4ccc(Cl)cc4)O3)O2)C1 (stereo not given) | 0.13 (inactive) | -0.103 | 0.78 (inactive) | -0.172 (inactive) | -0.747 (inactive) | -0.268 (inactive) | -0.695 | 1.28 (inactive) | 0.891 (inactive) | 0.984
CO[C@@H]1COC(=O)[C@@H]2CCCN2C(=O)[C@@H](C)COC(=O)CCC[C@H]1C | -0.476 (inactive) | -0.241 | -0.238 (inactive) | -1.48 (inactive) | -0.0716 (inactive) | -2.21 (inactive) | 2.43 | -0.634 (inactive) | 0.0989 (inactive) | 0.43
Cc1ccc2[nH]c3nc(CCCn4ccnc4-c4ccccc4)nnc3c2c1 | 0.369 (inactive) | 0.0072 | 8.16 (active) | 0.751 (inactive) | 0.632 (inactive) | 0.322 (inactive) | -0.903 | -0.137 (inactive) | -0.375 (inactive) | -1.14
COc1ccc2c(c1)O[C@@H](c1cccc(C(F)(F)F)c1)[C@H](O)C2=O | 0.706 (inactive) | 0.0328 | 2.08 (inactive) | 0.18 (inactive) | 1.19 (inactive) | 0.347 (inactive) | 1.15 | 0.00989 (inactive) | 0.123 (inactive) | -0.44
CC(=O)OC[C@H]1O[C@H](CC=NOC(C)CN2CCCc3nc(C)c(C)cc32)C=C[C@@H]1OC(C)=O (stereo not given in full) | 0.134 (inactive) | -0.0222 | 1.3 (inactive) | 0.674 (inactive) | 0.594 (inactive) | 0.588 (inactive) | -0.597 | -2.12 (inactive) | -2.2 (inactive) | -0.898
COC(=O)[C@H](C)NC(=O)CCC1CC(OC(=O)NCc2cccc3ccccc23)CC2(CCCC(COC(=O)NCc3ccccc3)O2)O1 (stereo not given in full) | -0.249 (inactive) | 0.378 | 0.385 (inactive) | -0.254 (inactive) | 0.0409 (inactive) | 0.0533 (inactive) | 0.362 | 1.42 (inactive) | 0.73 (inactive) | 1.06
C[C@@H]1CC[C@H]2C(=O)OC(CN3C(=O)c4ccccc4C3=O)CN2[C@H]1c1ccc(Br)cc1 (stereo not given in full) | 0.634 (inactive) | 0.0315 | 3.61 (inactive) | 0.63 (inactive) | -0.694 (inactive) | 0.246 (inactive) | 0.134 | 0.371 (inactive) | 0.182 (inactive) | -0.055
COC(=O)[C@H](CCSC)NC(=O)CC=C[C@@H](C)CO | 0.193 (inactive) | -0.101 | 0.291 (inactive) | 0.317 (inactive) | -0.0396 (inactive) | -0.167 (inactive) | 0.81 | 1.58 (inactive) | -1.2 (inactive) | 0.613
COC(=O)[C@H](C)NC(=O)CCC1CC(OC(=O)NCc2cccc3ccccc23)CC2(CCCC(COC(=O)NCCOc3ccccc3)O2)O1 (stereo not given in full) | -0.677 (inactive) | -0.186 | 7.46 (inactive) | 0.622 (inactive) | -0.363 (inactive) | 0.346 (inactive) | 0.152 | 0.00289 (inactive) | -0.292 (inactive) | -0.19
COC(=O)[C@H](Cc1ccccc1)NC(=O)[C@@H](C)CO | -0.388 (inactive) | 0.174 | 0.0772 (inactive) | -0.824 (inactive) | 0.811 (inactive) | -1.87 (inactive) | 1.92 | 0.966 (inactive) | 0.185 (inactive) | -2.94
COC(=O)[C@H](C)NC(=O)CCC1CC(OC(=O)NCc2ccc3c(c2)OCO3)CC2(CCCC(COC(=O)NCCC(C)C)O2)O1 (stereo not given in full) | -1.06 (inactive) | 0.0774 | 19.8 (active) | 4.71 (inactive) | 0.3 (inactive) | 0.638 (inactive) | 0.392 | 0.738 (inactive) | 0.437 (inactive) | 0.284
O=C1C=C[C@@H](O)[C@@H]2[C@@H]3C(=O)N(c4cccc(Oc5ccccc5)c4)C(=O)[C@@H]3CC[C@@H]12 | -1.65 (inactive) | -0.103 | 0.641 (inactive) | -0.158 (inactive) | -0.441 (inactive) | -1.07 (inactive) | 0.249 | 0.472 (inactive) | -0.433 (inactive) | 0.283
CO[C@H]1COC(=O)CC=C[C@@H](C)COC(=O)[C@H]2CCCN2C(=O)CC=C[C@H]1C | 0.694 (inactive) | -0.217 | -0.567 (inactive) | -0.25 (inactive) | -0.521 (inactive) | 0.0572 (inactive) | 0.43 | -0.166 (inactive) | 0.32 (inactive) | 0.364
